FBPA Giardia inh: inhibitors of Giardia lamblia fructose-1,6-bisphosphate aldolase. A8B2U2. purified Giardia FBPA. 290,000 compounds, 0.71% hits. AID 2451. Potency, µM (doses to about 59.6 µM), most hits filed as inhibitors; active means well fitted inhibition curve with a large enough effect; inconclusive means small, poorly fitted or top-dose-only effect, or effect the other way; further: nearly all actives have a fitted effect of over 55% in size
Target sequence (A8B2U2 whole entry, looked up): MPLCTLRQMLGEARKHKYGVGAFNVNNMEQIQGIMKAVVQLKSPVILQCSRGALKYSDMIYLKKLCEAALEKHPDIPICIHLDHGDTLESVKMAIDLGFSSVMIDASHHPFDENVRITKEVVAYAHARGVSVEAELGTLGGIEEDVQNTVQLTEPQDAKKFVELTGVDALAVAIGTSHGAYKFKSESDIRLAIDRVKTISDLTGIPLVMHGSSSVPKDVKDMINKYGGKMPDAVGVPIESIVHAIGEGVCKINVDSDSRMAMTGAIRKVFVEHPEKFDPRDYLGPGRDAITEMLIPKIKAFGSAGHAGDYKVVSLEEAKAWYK
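40 nM FBPA preincubated 10 min at RT with compound (up to 57.5 uM final), then substrate plus GAPDH/TPI/NAD/arsenate coupling and diaphorase/resazurin added. Fluorescence read after 20 min at RT, 525/598 nm.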
FMDV inh: foot and mouth disease virus antiviral activity | 410,000 compounds, 1.2% hits | FMDV antiviral cell-based qHTS | Potency, µM (titrated, usually from 57.9 µM), actives largely listed as inhibitors; calls by dose curve; tested in HEK293T cells; further: read-out not given here; nearly all actives have a fitted effect of over 45% in size
VACV Venus inh: inhibitors of vaccinia virus (Venus reporter). Vaccinia virus Venus reporter expression, fluorescence. Potency, µM (top dose mostly 36.5 µM), most hits filed as inhibitors. 330,000 compounds, 0.46% hits. AID 720580; calls by dose curve; tested in A549 cells; further: nearly all actives have a fitted effect of over 30% in size
VACV mCherry inh: inhibitors of vaccinia virus infection (mCherry reporter signal) | Vaccinia virus mCherry reporter infection, fluorescence | Potency, µM (highest dose often 36.5 µM), most hits filed as inhibitors | 310,000 compounds, 0.63% hits | AID 720579; calls by dose curve; tested in A549 cells; further: nearly all actives have a fitted effect of over 35% in size
A number is an active result. An excerpt weighted towards active compounds, which were near 2.2% of everything screened.

How did CC(C)(C)c1ccc(C(=O)Nc2ccc(Oc3cccnc3)nc2)cc1 do in these assays?
FBPA Giardia inh: inactive; FMDV inh: 35.5µM; VACV Venus inh: inconclusive; VACV mCherry inh: inactive

What do the screens show for `CC(C)(CO)N1CCN(C(=S)Nc2ccccc2)CC1`?
FBPA Giardia inh: inactive; FMDV inh: 22.4µM; VACV Venus inh: inactive; VACV mCherry inh: inactive

Results for Cc1ccc(C)c(S(=O)(=O)Nc2cc(SCC(=O)O)c(O)c3ccccc23)c1 ?
FBPA Giardia inh: 2.2µM; FMDV inh: inconclusive; VACV Venus inh: inactive; VACV mCherry inh: inactive

How did O=[N+]([O-])c1cccc2c(N3CCCC3)ccnc12 do in these assays?
FBPA Giardia inh: inactive; FMDV inh: inconclusive; VACV Venus inh: 7.08µM; VACV mCherry inh: inconclusive

What do the screens show for `CC(C)(C)OC(=O)NCc1ccc(CNC(=O)c2[nH]cnc2C(=O)NCC(=O)OCc2ccccc2)cc1`?
FBPA Giardia inh: inactive; FMDV inh: 28.2µM; VACV Venus inh: inactive; VACV mCherry inh: inactive

Results for COC(=O)C1CCN(C(=O)c2cc(-c3ccc(Cl)s3)nc3ccccc23)CC1 ?
FMDV inh: 35µM

How did CC1(C)CC(=O)c2c(oc3ccc(NS(=O)(=O)c4cccc5cccnc45)cc23)C1 do in these assays?
FBPA Giardia inh: inactive; FMDV inh: 11.2µM; VACV Venus inh: inactive; VACV mCherry inh: inconclusive

How did CCCCCc1cc(=O)oc2c(C(CCN3CCCC3)c3ccc4c(c3)OCO4)c(OC)cc(OC)c12 (configuration not stated) do in these assays?
FBPA Giardia inh: inactive

How did COc1ccccc1C1CN(Cc2cccc3nccnc23)Cc2ccccc2O1 (configuration not stated) do in these assays?
FMDV inh: inactive; VACV Venus inh: inactive; VACV mCherry inh: inactive

What do the screens show for `COCCn1c(C)cc(C(=O)COc2nc3ccccc3nc2C)c1C`?
FBPA Giardia inh: inactive; FMDV inh: inactive; VACV Venus inh: inconclusive; VACV mCherry inh: inactive

Results for CC(=O)O[C@@H]1C[C@@]2(C)C(c3ccoc3)C[C@H]3O[C@]32[C@]2(C)C(=O)C(O)=C3C(C)(C)C(=O)C=C[C@]3(C)C12 (some centres not stated) ?
FBPA Giardia inh: inactive; FMDV inh: 25.1µM

How did COC(=O)c1cc(=O)n(Cc2ccc(F)cc2)c(=Nc2ccccc2)s1 do in these assays?
FBPA Giardia inh: inactive; FMDV inh: inconclusive

How did O=C(NCCc1ccc(F)cc1)C(=O)NCC1CCCN1S(=O)(=O)c1ccccc1 (configuration not stated) do in these assays?
FMDV inh: 39.8µM; VACV Venus inh: inactive; VACV mCherry inh: inconclusive

How did CNS(=O)(=O)c1ccc2nc(NC(=O)/C=C/c3ccco3)sc2c1 do in these assays?
FBPA Giardia inh: inactive; FMDV inh: inactive; VACV Venus inh: inconclusive; VACV mCherry inh: 6.3µM

Results for O=[N+]([O-])c1ccccc1/C=C1\C=Cc2ccccc21 ?
VACV Venus inh: inactive; VACV mCherry inh: inactive

What do the screens show for `Cc1ccc(C(=O)N2CCN(c3ccc(NC(=O)c4ccc5c(c4)OCCO5)cc3)CC2)cc1`?
FMDV inh: 14.1µM; VACV Venus inh: inactive; VACV mCherry inh: inactive

How did CCOc1ncccc1C(=O)NCc1ccc(C)cc1 do in these assays?
FBPA Giardia inh: inactive; FMDV inh: inactive; VACV Venus inh: inactive; VACV mCherry inh: inactive

Results for CCCC(=O)OCC(=O)NCc1ccc(Cl)cc1 ?
FBPA Giardia inh: inactive; FMDV inh: inactive; VACV Venus inh: inactive; VACV mCherry inh: inactive

How did COCC(=O)Nc1cc(C(=O)N2CC3CCCC2C3)c2c(c1)nc(-c1ccncc1)n2C (configuration not stated) do in these assays?
FMDV inh: inactive; VACV Venus inh: inactive; VACV mCherry inh: inactive

Results for CC1(c2ccccc2)CC(C)(C)N(C(=O)c2ccccc2Cl)c2ccccc21 (configuration not stated) ?
FMDV inh: 28µM; VACV Venus inh: inactive; VACV mCherry inh: inactive

Results for CCOc1cc(/C=N/NC(=O)c2ccc(O)cc2)ccc1Oc1nc(Cl)ncc1F ?
FBPA Giardia inh: inactive; FMDV inh: inactive

Results for O=C(/C=C/c1ccccc1Cl)c1ccccc(=O)c1O ?
FBPA Giardia inh: inconclusive; FMDV inh: inconclusive; VACV Venus inh: inconclusive; VACV mCherry inh: 10µM

What do the screens show for `Cc1ccc(S(=O)(=O)Nc2cccc3cccnc23)cc1`?
FBPA Giardia inh: inactive; FMDV inh: 28.2µM; VACV Venus inh: inconclusive; VACV mCherry inh: inconclusive

What do the screens show for `O=c1[nH]c2ccccc2n1C1CCN(C(CCc2ccccc2)c2nnnn2C2CCCC2)CC1` (configuration not stated)?
FMDV inh: 35.5µM; VACV Venus inh: inconclusive; VACV mCherry inh: inconclusive

What do the screens show for `CC[C@H](C)[C@H](NC(=O)[C@H](CC(=O)O)NC(=O)[C@H](CC(C)C)NC(=O)[C@H](Cc1cnc[nH]1)NC(=O)[C@H](C)NC(=O)[C@H](Cc1ccccc1)NC(=O)[C@H](Cc1ccc(O)cc1)NC(=O)[C@@H](NC(=O)[C@H](C)NC(=O)[C@H](CCC(=O)O)NC(=O)[C@H](CCC(=O)O)NC(=O)[C@H](CC(=O)O)NC(=O)CCC(=O)O)C(C)C)C(=O)N[C@H](C(=O)N[C@@H](Cc1c[nH]c2ccccc12)C(=O)O)[C@@H](C)CC`?
FBPA Giardia inh: inactive

How did COc1cc(-c2cc(C)c3c(OC)ccc(OC)c3n2)cc2c1OCCN(C(=O)C(C)c1n[nH]c(=O)c3ccccc13)C2 (configuration not stated) do in these assays?
FMDV inh: inactive; VACV Venus inh: inactive; VACV mCherry inh: inactive

How did Cc1ccc(C(=O)Nc2cnn(-c3ccc(C(=O)NCc4nc(-c5ccccc5)n[nH]4)cc3)c2)c(C)c1 do in these assays?
FMDV inh: inactive; VACV Venus inh: inactive; VACV mCherry inh: inactive

How did CC(C)C[C@H]1CN(CCCC[C@H]2CNC(=O)C(=O)N2CCC2CCCCC2)C(=O)C(=O)N1CCC1CCCCC1 do in these assays?
FMDV inh: 35.5µM; VACV Venus inh: inconclusive; VACV mCherry inh: inconclusive

What do the screens show for `CCN(CCO)c1ccc(N=Nc2cc(C)[nH]n2)cc1`?
FBPA Giardia inh: inactive; FMDV inh: 12.6µM; VACV Venus inh: inactive; VACV mCherry inh: inactive

Results for NC(=O)C(=CNc1nc(-c2ccc(Cl)c(Cl)c2)cs1)C(N)=O ?
FBPA Giardia inh: 17.7µM

What do the screens show for `O=C(N/N=C(\c1ccccc1)c1cccnc1)c1ccc(O)cc1`?
FBPA Giardia inh: inactive; FMDV inh: inactive; VACV Venus inh: inactive; VACV mCherry inh: inactive

What do the screens show for `CCOC(=O)C1CCN(C(=O)COc2cccc(C)c2)CC1`?
FBPA Giardia inh: inactive; VACV Venus inh: inactive; VACV mCherry inh: 3.98µM

How did COc1ccccc1CCNc1ncnc2sc(C(=O)N3CCCC3)c(C)c12 do in these assays?
FMDV inh: inconclusive; VACV Venus inh: inactive; VACV mCherry inh: inactive

How did COc1cc(-c2cnc3ccccc3c2)cc2c1OCCN(C(=O)Cn1nccc1C)C2 do in these assays?
FMDV inh: inactive; VACV Venus inh: inactive; VACV mCherry inh: inactive

Results for O=C1C=C(Nc2ccccc2)c2ccccc2C1=O ?
FBPA Giardia inh: inconclusive; FMDV inh: inconclusive; VACV Venus inh: 7.94µM; VACV mCherry inh: inconclusive

How did COc1ccc(C(=O)NCCn2cc(SCC(=O)Nc3cccc(C)c3)c3ccccc32)cc1 do in these assays?
FMDV inh: inconclusive; VACV Venus inh: inactive; VACV mCherry inh: inactive

How did Nc1c(S(=O)(=O)c2cccs2)c2nc3ccccc3nc2n1/N=C/c1cccc(O)c1 do in these assays?
FBPA Giardia inh: inactive; FMDV inh: 39.8µM; VACV Venus inh: 11.2µM; VACV mCherry inh: inconclusive

Results for C/C(CC(c1ccccc1)c1c(O)c2ccccc2oc1=O)=N\NC(N)=S (configuration not stated) ?
FBPA Giardia inh: inconclusive; FMDV inh: inactive; VACV Venus inh: 7.94µM; VACV mCherry inh: 3.98µM

How did CC1CCCCN1C(=O)COC(=O)c1ccc(S(C)(=O)=O)c([N+](=O)[O-])c1 (configuration not stated) do in these assays?
VACV Venus inh: inactive; VACV mCherry inh: inactive

Results for O=C(c1ccccc1)N1CCN(c2ncnc3sc4c(c23)CCC4)CC1 ?
FBPA Giardia inh: inactive; FMDV inh: 22.4µM

Screening results (PubChem)
